MT1-MMP txn act – MT1-MMP promoter reporter activation – cell-based, luciferase luminescence, primary screen | HT1080 MT1-MMP promoter luciferase reporter, overnight; hits give high values | activation factor at 10 µM | 86,000 compounds, 0.16% hits | AID 750, 2007;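 active = activation factor of at least 2 for MT1-MMP transcription at 10 µM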
PostGolgi ctrl – growth inhibition of yeast control strain, primary screen, counter-screen for post-Golgi transport modulator project; efflux-deficient yeast background strain, growth absorbance A615, 16 h; inhibition, % at 10 µM; 98,000 compounds, 5% hits
PostGolgi yeast – phenotypic screen on post-Golgi transport, primary screen | post-Golgi transport phenotypic cell assay | inhibition, % at 10 µM | 98,000 compounds, 0.9% hits | AID 739, 2007;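 also: yeast cells grown in 1536-well plates; yeast grown about 18 h at 30C before absorbance read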
Measles CPE – compounds protecting cells from measles virus cytopathic effect, primary screen, measles RdRp inhibitor project, single point, MLSMR library, absorbance; Measles virus-infected cells, CPE protection; 140,000 compounds, 1.5% hits; protection (pct of control), % at 4 µM; in the data active = protection mostly above about 24%, no sharp cut-off; inactive = mostly below about 26%
Numbers stand for hits; 0 = inactive; - = no result shown. Only some compounds are listed: those with a hit (about 5.3% of all), similar ones and a draw of the others. Rule as the data show it, unless noted: active = inhibition above about 30%; inactive = the rest.

SMILES	MT1-MMP txn act	PostGolgi ctrl	PostGolgi yeast	Measles CPE
CCc1cc2c(=O)c(-c3cnn(-c4ccccc4)c3)c(C(F)(F)F)oc2c(CN(C)C)c1O	-	-	-	0
Cc1ccc(S(=O)(=O)c2nc(-c3cccs3)oc2NCCCN(C)C)cc1	-	-	-	0
CCC1C(=O)Nc2nc(-c3ccccc3)c(-c3ccccc3)n2N=C1C (centres undefined)	-	42	0	0
COC(=O)c1c(C)[nH]c(C(=O)CSc2ncnc3sc(-c4ccccc4)cc23)c1C	-	-	-	0
COc1ccc(-c2oc(NC(=O)CCl)c(C#N)c2-c2ccc(OC)cc2)cc1	0	50	0	0
N#Cc1c(NCCCO)nc(-c2ccccc2)c2c1CCCC2	0	47	0	0
CCCCNC(=O)c1sc(=S)n(-c2ccccc2OC)c1N	0	0	0	0
CC(=O)Nc1c(O)nc(SCc2ccccc2C#N)[nH]c1=O	-	-	-	0
N#CC1=C(N)OC(c2ccccc2)=C(C#N)C1c1ccc2c(c1)OCO2 (centres undefined)	0	98	104	0
COC(=O)[C@H](C)NC(=O)Nc1cccc(C(F)(F)F)c1	0	0	0	0
O=C(Nc1nccs1)c1ccc(S(=O)(=O)NCc2cccs2)cc1	0	0	0	0
Cc1ccc(CNC(=O)c2ccc(Cn3nc(C)c(Cl)c3C)o2)cc1	0	100	104	0
COc1ccc(/C=N/NC(=O)COc2cc(C)cc(C)c2)cc1COC(C)=O	-	-	-	0
COc1cccc(OCCn2cc(C(=O)c3ccco3)c3ccccc32)c1	0	0	0	0
COc1ccc(-c2[nH]c(-c3ccc4c(c3)OCO4)nc2-c2ccccc2)cc1	-	33.5	62.3	0
CCOC(=O)C1CCCN(C(=O)Cc2c(F)cccc2Cl)C1 (centres undefined)	0	0	35	0
CCN(CC)c1ccc(/C=C2/C(=O)N(c3ccc([N+](=O)[O-])cc3)N=C2N2CCOCC2)cc1	0	33.6	0	0
O=C(NNc1ccc([N+](=O)[O-])cc1)C1CC2CCCC(C1)C2=O (centres undefined)	-	0	0	0
CCC(C)(C)n1nnnc1CN(Cc1cccs1)Cc1cc2cc(OC)ccc2[nH]c1=O	0	0	0	37
CC1=CC(=C2C(=O)c3ccccc3C2=O)C=C(C)N1Cc1ccco1	0	37	0	0
C=CCn1c(=O)c2c3c(sc2n2c(Nc4ccc(OC)cc4)nnc12)CCCC3	0	33	0	0
CC1(C)COC(c2cccc(C3=NC(C)(C)CO3)n2)=N1	-	-	-	0
COc1ccc(CC(=O)Nc2nnc(C)s2)cc1	-	0	0	0
Cc1nc2ccccc2cc1OCc1ccc(Cl)cc1	-	36	0	0
Cc1cc(N)n2ncc(-c3cccc(Br)c3)c2n1	0	33	0	0
SMILES	MT1-MMP txn act	PostGolgi ctrl	PostGolgi yeast	Measles CPE
CC(CNC(=O)c1cc(Cl)ccc1[N+](=O)[O-])NC(=O)c1cc(Cl)ccc1[N+](=O)[O-] (centres undefined)	-	0	0	0
O=C(c1ccccc1)n1nc(-c2ccccc2)nc1NCc1ccco1	0	0	0	0
COc1ccc(-c2cc(-c3ccc(F)cc3)nc(N3CCN(C)CC3)n2)cc1	0	32	0	0
Cc1ccc(OCC(=O)N(Cc2ccccc2)C2CCS(=O)(=O)C2)c([N+](=O)[O-])n1 (centres undefined)	-	-	-	37.2
O=C(NCCN1CCOCC1)c1ccc([N+](=O)[O-])cc1[N+](=O)[O-]	-	0	0	0
COc1ccc(-c2nc(-c3ccccc3)c(-c3cccs3)[nH]2)cc1OC	0	34.3	0	0
CC(C)NC(=O)c1cnc(Sc2ncc(C(F)(F)F)cc2Cl)n1C	0	0	0	0
Cc1ccc(N2C(=O)[C@@H]3C(c4ccc(F)cc4)=NO[C@@H]3C2=O)cc1	0	0	0	0
COc1cc(OC)c(NC2c3ccccc3C(=O)N2c2cc(C)ccn2)cc1Cl (centres undefined)	0	33	0	0
CCOC(=O)N1CCN(C(=O)C2CCN(Cc3nc(-c4ccccc4C)oc3C)CC2)CC1	0	0	0	53
O=C(C1CC(c2ccccc2O)=NO1)N1CCc2ccccc2C1 (centres undefined)	0	0	0	47
O=C(O)c1ccnc(Cl)c1	-	-	-	25
O=C(NCC(c1cccnc1)N1CCN(c2ccccc2F)CC1)c1cccc(Cl)c1 (centres undefined)	-	0	47	0
COc1ccc(N2C(=O)CSC23C(=O)N2CCCc4cccc3c42)cc1 (centres undefined)	0	0	0	0
CC(C)NC(=O)CSc1nc2ccccc2n1-c1ccccc1	0	0	0	0
O=C(c1ccc(Cl)cc1Cl)N1CCC(c2nc3c(nnn3Cc3ccco3)c(=O)[nH]2)CC1	0	0	30.2	0
CC(C)(C)c1ccc(-c2nnc3sc(-c4ccccn4)nn23)cc1	0	35	0	0
c1ccc(Cc2nnc3sc(-c4ccccn4)nn23)cc1	0	0	0	62
N/C(=N\OC(=O)C(c1ccccc1)c1ccccc1)c1cccnc1	-	39.5	0	0
O=S(=O)(Nc1cccc(CCc2ccccn2)c1)c1ccc2ccccc2c1	-	32	0	0
O=C(Cn1c(NCCO)nc2ccccc21)c1ccco1	0	0	0	0
O=C(Oc1ccc([N+](=O)[O-])cc1)c1cncc(Br)c1	-	-	-	0
N#CC1=C(SCC(N)=O)NC2=C(C(=O)c3ccccc32)C1c1ccc(Cl)cc1 (centres undefined)	-	0	0	0
CNc1nc(Nc2ccc(C(C)=O)cc2)nc(OC(C(F)(F)F)C(F)(F)F)n1	-	30	0	0
CNC(=O)NC1CCCc2ccccc21 (centres undefined)	0	0	0	23
SMILES	MT1-MMP txn act	PostGolgi ctrl	PostGolgi yeast	Measles CPE
COC(=O)NCC12CC3CC(C1)CC(CNC(=O)OC)(C3)C2	0	33	0	0
Cc1cc2c3nonc3ccc2n1-c1ccccc1	-	35	0	0
Cc1sc(NC(=O)CN(Cc2ccc(F)cc2)C(=O)C(C)(C)C)c(C(N)=O)c1C	-	-	-	0
O=C1CC2(CON=C2c2ccc(F)cc2)C(=O)N1c1ccc(F)cc1 (centres undefined)	0	33	0	0
CCCCC(=O)NC(=S)Nc1c(C)cc(Br)cc1C	-	-	-	0
COC(=O)CNC(=O)C1(CC(C)C)C=CCN1C(=O)c1ccccc1 (centres undefined)	0	-	-	-
O=S(=O)(/N=C(/Nc1ccc(F)cc1F)c1ccccc1)c1ccccc1	-	-	-	0
COc1cc(/C=C2/SC(=O)N(Cc3ccccc3Cl)C2=O)ccc1OCc1ccncc1	-	0	0	0
CC(=O)/C(C#N)=C1\NC(=O)C(Cc2ccccc2)S1 (centres undefined)	0	0	0	91
COc1cc2c(C(=O)N3CCN(c4ccccc4)CC3)c(C)oc2cc1Br	0	35	0	0
CSc1cccc(NC(C)=O)c1	-	-	-	0
COC(=O)c1ccc(COc2ccccc2/C=C(\C#N)C(=O)Nc2c(C)cccc2C)cc1	-	-	-	0
Cc1ccc(N2C(=O)CC(Sc3nc4ccccc4o3)C2=O)cc1Cl (centres undefined)	-	39	0	0
COc1ccc(CNC(=O)COC(=O)c2cnccn2)cc1	0	0	0	0
C=CCn1c(SCC(=O)N2CCc3ccccc3C2)nc2sc(C)c(C)c2c1=O	-	-	-	0
C#CCOc1ccccc1CNc1ccccc1	-	-	-	0
Cn1nnc2cc(C(=O)NC(C)(C)C)ccc21	0	37	0	0
COC(=O)c1ccccc1NC(=O)c1sc(N)nc1C	0	0	0	0

High-throughput results from PubChem.
